Consider eight compounds from PubChem BioAssay (NCI).

SMILES strings stand for the structures. Compounds without any hit were thinned out: in the full panel of roughly 83,000, 20% have a hit.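 Step 1: grow cells in 96-well plates. Step 2: add test compound at a single concentration. Step 3: incubate 48 h. Step 4: record percent growth.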 A number with no mark means an inactive call. Activity calls are given as the source filed them. How the source made its calls: active means growth percent below 10; inactive means the rest.

Among the test systems are SR leukemia; RPMI-8226 leukemia; OVCAR-8 ovarian; OVCAR-5 ovarian; OVCAR-4 ovarian; SK-OV-3 ovarian; IGROV1 ovarian; OVCAR-3 ovarian; HS 578T breast; NCI/ADR-RES ovarian; T-47D breast; BT-549 breast; MDA-MB-435 melanoma; SW-620 colon; MCF7 breast; HCT-116 colon; HCC-2998 colon; KM12 colon.
Holding throughout (experiment): NCI-60 one-dose screen, 48 h (100 = growth as untreated, 0 = no growth, -100 = all killed)
What all share (conditions): 10 µM unless noted

Consider `CCNC(=O)c1[nH]cc(-c2ccccc2)c1-c1cc(OC)c2c(c1OC)OCO2`, for which the growth in the experiment with SR leukemia was 93%; in the experiment on RPMI-8226 leukemia, 99%; in the experiment on OVCAR-8 ovarian, 98.9%; with OVCAR-5 ovarian it was 98.5%; in the experiment with OVCAR-4 ovarian, 98.6%; in the experiment with SK-OV-3 ovarian, 90.3%. Also, the growth in the experiment on IGROV1 ovarian is 88.5%; with OVCAR-3 ovarian, 104%; in the experiment with HS 578T breast, 93.2%; in the experiment on NCI/ADR-RES ovarian, 93%; in the experiment on T-47D breast, 87%; in the experiment on BT-549 breast, 98.4%. Further, the growth is 103% with MDA-MB-435 melanoma; 97.6% in the experiment with SW-620 colon; 101% with MCF7 breast; 90.7% in the experiment on HCT-116 colon; 104% with HCC-2998 colon; 121% with KM12 colon.

For the compound `CSc1nnc(-c2cnn3c2NC(c2ccccc2)C3)n1-c1ccc(C(F)(F)F)cc1` (centres undefined), the growth was 17.2% in the experiment with SR leukemia; 56.9% in the experiment with RPMI-8226 leukemia; 79.4% in the experiment with OVCAR-8 ovarian; 84.7% in the experiment with OVCAR-5 ovarian; 59.1% in the experiment on OVCAR-4 ovarian; 69.4% in the experiment on SK-OV-3 ovarian. The growth with IGROV1 ovarian is 69.8%; in the experiment with OVCAR-3 ovarian, 37.6%; with HS 578T breast it was 64.7%; in the experiment with NCI/ADR-RES ovarian it was 56%; in the experiment on T-47D breast, 54.2%; in the experiment with BT-549 breast it was 85.7%. Also, the growth was -25.7% (active) in the experiment with MDA-MB-435 melanoma; 50.9% in the experiment with SW-620 colon; 26.9% with MCF7 breast; 46% in the experiment with HCT-116 colon; 85.9% in the experiment with HCC-2998 colon; 49.3% in the experiment with KM12 colon.

Turning to `Clc1ccc(Sc2cnc(-c3ccccc3)o2)cc1`, the growth with SR leukemia is 90%; in the experiment on RPMI-8226 leukemia it was 89.7%; with OVCAR-8 ovarian, 99.2%; with OVCAR-5 ovarian it was 98.8%; with OVCAR-4 ovarian it was 95.8%; in the experiment with SK-OV-3 ovarian, 101%. Further, the growth is 97% in the experiment on IGROV1 ovarian; 97.5% with OVCAR-3 ovarian; 99.1% with HS 578T breast; 108% with NCI/ADR-RES ovarian; 84.6% with T-47D breast; 96.6% in the experiment on BT-549 breast. Also, the growth in the experiment with MDA-MB-435 melanoma is 101%; in the experiment on SW-620 colon it was 105%; in the experiment on MCF7 breast, 96.1%; in the experiment on HCT-116 colon, 104%; in the experiment with HCC-2998 colon, 99.2%; in the experiment with KM12 colon it was 102%.

With `O=S(=O)(NCCCNc1nccc(-c2c(-c3ccc(F)c(O)c3)nc3occn23)n1)c1ccccc1`, the growth was 70.2% with SR leukemia; 78.2% with RPMI-8226 leukemia; 94.8% with OVCAR-8 ovarian; 121% in the experiment on OVCAR-5 ovarian; 104% in the experiment on OVCAR-4 ovarian; 79.4% in the experiment with SK-OV-3 ovarian. Moreover, the growth in the experiment on IGROV1 ovarian is 92.1%; in the experiment on OVCAR-3 ovarian it was 97.9%; in the experiment with HS 578T breast, 87.3%; in the experiment with NCI/ADR-RES ovarian, 118%; in the experiment on T-47D breast it was 101%; with BT-549 breast, 114%. Also, the growth is 37.4% with MDA-MB-435 melanoma; 100% in the experiment on SW-620 colon; 77.3% in the experiment on MCF7 breast; 52.6% in the experiment with HCT-116 colon; 98.7% in the experiment with HCC-2998 colon; 84.6% in the experiment with KM12 colon.

As to `CC(C)=CCC[C@](C)(O)[C@H]1CC[C@]2(C)[C@@H]1CC[C@@H]1[C@@]3(C)Cc4nccnc4C(C)(C)[C@@H]3CC[C@]12C`, the growth in the experiment with SR leukemia was 43.7%; with RPMI-8226 leukemia, 43.2%; in the experiment with OVCAR-8 ovarian, 101%; in the experiment with OVCAR-5 ovarian it was 89.9%; in the experiment on OVCAR-4 ovarian, 90.1%; in the experiment on SK-OV-3 ovarian, 84.1%. Besides, the growth was 104% in the experiment with IGROV1 ovarian; 90.3% with OVCAR-3 ovarian; 97.6% in the experiment on HS 578T breast; 83.6% in the experiment on NCI/ADR-RES ovarian; 51.5% in the experiment on T-47D breast; 74.8% with BT-549 breast. Further, the growth in the experiment on MDA-MB-435 melanoma is 64.6%; in the experiment on SW-620 colon, 71.1%; in the experiment with MCF7 breast it was -59.3% (active); in the experiment with HCT-116 colon, 46.9%; in the experiment on HCC-2998 colon, 79.4%; in the experiment with KM12 colon, 75%.

Regarding `Cc1ccc2c3c(c(=O)[nH]c2c1)C1(C(C#N)=C(N)O3)c2cc(Br)ccc2-c2ccc(Br)cc21`, the growth in the experiment on SR leukemia is 22.2%; in the experiment with RPMI-8226 leukemia, 14.8%; in the experiment on OVCAR-8 ovarian, 0.183% (active); in the experiment with OVCAR-5 ovarian, 18.3%; in the experiment with OVCAR-4 ovarian, -50% (active); in the experiment on SK-OV-3 ovarian, 47.7%. Also, the growth with IGROV1 ovarian was -13.2% (active); with OVCAR-3 ovarian, -40.1% (active); in the experiment on HS 578T breast, -5.5% (active); with NCI/ADR-RES ovarian, 54.1%; in the experiment on T-47D breast, -29.6% (active); in the experiment on BT-549 breast, 61.8%. Also, the growth in the experiment on MDA-MB-435 melanoma is 42.8%; in the experiment with SW-620 colon it was -36.5% (active); in the experiment on MCF7 breast, -42.6% (active); in the experiment with HCT-116 colon it was 10%; in the experiment with HCC-2998 colon, -4.73% (active); in the experiment with KM12 colon it was 6.52% (active).

In the case of `COc1cc2c(c(OC)c1OC)-c1ccc(OC)c(=O)cc1[C@@H](NC(=O)CCl)CC2`, the growth with SR leukemia is 36.3%; with RPMI-8226 leukemia, 20.3%; with OVCAR-8 ovarian, 8.53% (active); in the experiment with OVCAR-5 ovarian it was 22.4%; with OVCAR-4 ovarian, 42.7%; in the experiment on SK-OV-3 ovarian, 15.5%. For the same compound, the growth in the experiment on IGROV1 ovarian was 14.1%; in the experiment on OVCAR-3 ovarian it was 8.93% (active); with HS 578T breast, 63.4%; in the experiment with NCI/ADR-RES ovarian it was -39.4% (active); with T-47D breast, 73.7%; with BT-549 breast, -48.8% (active). Also, the growth was 8% (active) in the experiment with MDA-MB-435 melanoma; 21.3% in the experiment on SW-620 colon; 18.1% in the experiment with MCF7 breast; -39.3% (active) in the experiment with HCT-116 colon; 5.69% (active) with HCC-2998 colon; -10.3% (active) in the experiment with KM12 colon.

For the compound `CCCCNc1ccc(C#N)c(OCCN(CC)CC)c1`, the growth in the experiment with SR leukemia is 93.8%; with RPMI-8226 leukemia it was 93.3%; in the experiment on OVCAR-8 ovarian, 100%; in the experiment with OVCAR-5 ovarian, 97.4%; with OVCAR-4 ovarian it was 105%; in the experiment on SK-OV-3 ovarian, 102%. Further, the growth in the experiment on IGROV1 ovarian is 105%; in the experiment on OVCAR-3 ovarian it was 109%; in the experiment with HS 578T breast, 123%; in the experiment with NCI/ADR-RES ovarian it was 98.4%; in the experiment on T-47D breast, 104%; in the experiment with BT-549 breast, 98.2%. Also, the growth with MDA-MB-435 melanoma is 104%; in the experiment with SW-620 colon, 109%; in the experiment on MCF7 breast, 93.8%; with HCT-116 colon it was 104%; in the experiment with HCC-2998 colon, 108%; in the experiment with KM12 colon, 112%.
